Results filed as inconclusive are left out. Unmarked numbers belong to inactive results. The call rests on the fitted dose curve; in most records, active means well fitted curve in the direction sought with a large enough effect; inconclusive means small, poorly fitted or top-dose-only effect, or another doubt; inactive means no such curve, though single readings can be large; an effect the other way counts as inactive or inconclusive.
What follows are compounds tested against Cellular tumor antigen p53 (Homo sapiens) (UniProt P04637) (assay: Primary qHTS for small molecule compounds that upregulate eGFP-tagged delta133p53alpha (in N-terminal) cells. (AID 2060322;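 further: cells pre-induced with doxycycline then dosed without doxycycline; 0% = DMSO vehicle and 100% = reference activator; nearly all actives have a fitted effect of over 75% in size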)). Conditions: NCI-H358 eGFP-delta133p53alpha fluorescence, 24 h; activation: active compounds read high.
Cellular tumor antigen p53 (Homo sapiens), sequence (P04637 whole entry, looked up): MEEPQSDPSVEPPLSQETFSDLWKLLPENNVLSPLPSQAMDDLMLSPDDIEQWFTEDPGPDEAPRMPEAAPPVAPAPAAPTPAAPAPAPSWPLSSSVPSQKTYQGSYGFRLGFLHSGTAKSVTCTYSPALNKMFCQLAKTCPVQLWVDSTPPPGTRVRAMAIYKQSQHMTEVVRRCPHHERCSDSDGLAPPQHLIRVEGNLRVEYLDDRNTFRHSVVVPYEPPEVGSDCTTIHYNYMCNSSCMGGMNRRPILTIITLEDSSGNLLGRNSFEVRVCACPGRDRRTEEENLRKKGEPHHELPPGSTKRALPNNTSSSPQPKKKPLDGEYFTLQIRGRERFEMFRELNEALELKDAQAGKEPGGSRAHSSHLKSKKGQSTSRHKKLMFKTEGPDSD
Summary of the method: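 NCI-H358 cells pre-induced 24 h with 10 ng/ml doxycycline for eGFP-delta133p53alpha, plated dox-free and exposed 24 h at 37C to titrated compounds. Fixed, Hoechst-stained; gated GFP peak intensity by laser scanning cytometry, normalized to DMSO (0%) and 57.5 uM 5-azacytidine (100%).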
In the case of `CC1(C)[C@H]2C[C@H](C/C=C\CCCC(=O)O)[C@@H](NC(=O)c3csc4ccc(O)cc34)[C@@H]1C2`, the activation is reported as -4.77%. With `C=CCCN1CCC2(CC1)CN(C(=O)c1c(F)cccc1F)c1ccc(Cl)cc12` the activation was 8.11%. Compound `CCCCOC(=O)NC(=O)C1c2ccccc2Oc2ccccc21` has an activation of -11.5%.

These compounds were tested against Aldehyde dehydrogenase, mitochondrial (Homo sapiens) (UniProt P05091) (assay: qHTS for Inhibitors of the Aldehyde Dehydrogenase Family (ALDH2) Primary screen (AID 2061308;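 further: plate controls were vehicle for no effect and reference inhibitor for full effect; nearly all actives have a fitted effect of over 55% in size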)). Conditions: ALDH2 enzyme inhibition qHTS, 1536-well; series mostly up to 56 µM; activity change, negative = inhibition: at the top concentration.
`C[C@]12CC[C@@H]3c4ccc(OC(=O)c5ccccc5)cc4CC[C@H]3[C@@H]1CC[C@@H]2O` was tested, and the “activity change, negative = inhibition” value was 3.96%. In the case of `C[C@@H]1C(=O)O[C@H]2CC34[C@H]5C[C@@H](C(C)(C)C)C36[C@@H](OC(=O)[C@@H]6O)OC4(C(=O)O5)[C@]21O` (stereo not given in full), the “activity change, negative = inhibition” value is reported as 10.9%. In the case of `CC[C@H]1CN(c2nc(N)c(C(N)=O)nc2Cl)CCN1C1CCN(Cc2ccc(Cl)cc2)CC1`, the “activity change, negative = inhibition” value is reported as -0.725%. For `Cc1ccc(C(=O)C(C)CN2CCCCC2)cc1` (stereo not given), the “activity change, negative = inhibition” value was 8.92%. For `COc1cnc(-n2cnc(C)n2)c2[nH]cc(C(=O)C(=O)N3CCN(C(=O)c4ccccc4)CC3)c12`, the “activity change, negative = inhibition” value was -4.15%. For `O=C(Nc1ccc(-n2nc(C(F)(F)F)cc2C(F)(F)F)cc1)c1ccncc1F`, the “activity change, negative = inhibition” value was 3.04%. `CCCCNc1ccc(-c2ccc(CN3CCOCC3)cn2)c(NC2CCC(O)CC2)c1` (stereo not given) was tested, and the “activity change, negative = inhibition” value was 7.79% [at 28 µM]. `Cc1cc(C)c(S(=O)(=O)n2cc(C)cc2C)c(C)c1` was tested, and the “activity change, negative = inhibition” value was 4.69%. With `COc1ccc(C(=O)N(CCC(C)C)Cc2nc(C)c(C)n2Cc2ccccc2C)c(OC)c1` the “activity change, negative = inhibition” value was -5.38%. In the case of `CN1CC2CN(c3ccc4oc5ccccc5c(=O)c4c3)CC2C1` (stereo not given), the “activity change, negative = inhibition” value is reported as -0.0436% [at 28 µM]. `O=C(Nc1cc(-c2ccccc2)nn1-c1ccccc1)c1ccc([N+](=O)[O-])cc1` was tested, and the “activity change, negative = inhibition” value was 0.514%. `COc1ccc(Cl)cc1[C@@]1(F)C(=O)Nc2cc(C(F)(F)F)ccc21` was tested, and the “activity change, negative = inhibition” value was -6.36%.
